Source: PMC4336329 (PLoS ONE, 2015)
The campaign covered roughly 310,000 compounds. About 14,000 (4.5%) showed an effect of 50% or more. Effects have a minus sign here. What follows is part of a selection rich in strong results, with near analogues and random picks from the rest.

Target: human ether-à-go-go-related gene (hERG) potassium channel (human, UniProt Q12809)
Assay: primary screen, population patch clamp on CHO cells stably expressing hERG; higher = less effect of the substance
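Also: peak tail current of the secondary pulse compared with the same well before compound.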

Sequence of human ether-à-go-go-related gene (hERG) potassium channel (Q12809 whole entry, looked up): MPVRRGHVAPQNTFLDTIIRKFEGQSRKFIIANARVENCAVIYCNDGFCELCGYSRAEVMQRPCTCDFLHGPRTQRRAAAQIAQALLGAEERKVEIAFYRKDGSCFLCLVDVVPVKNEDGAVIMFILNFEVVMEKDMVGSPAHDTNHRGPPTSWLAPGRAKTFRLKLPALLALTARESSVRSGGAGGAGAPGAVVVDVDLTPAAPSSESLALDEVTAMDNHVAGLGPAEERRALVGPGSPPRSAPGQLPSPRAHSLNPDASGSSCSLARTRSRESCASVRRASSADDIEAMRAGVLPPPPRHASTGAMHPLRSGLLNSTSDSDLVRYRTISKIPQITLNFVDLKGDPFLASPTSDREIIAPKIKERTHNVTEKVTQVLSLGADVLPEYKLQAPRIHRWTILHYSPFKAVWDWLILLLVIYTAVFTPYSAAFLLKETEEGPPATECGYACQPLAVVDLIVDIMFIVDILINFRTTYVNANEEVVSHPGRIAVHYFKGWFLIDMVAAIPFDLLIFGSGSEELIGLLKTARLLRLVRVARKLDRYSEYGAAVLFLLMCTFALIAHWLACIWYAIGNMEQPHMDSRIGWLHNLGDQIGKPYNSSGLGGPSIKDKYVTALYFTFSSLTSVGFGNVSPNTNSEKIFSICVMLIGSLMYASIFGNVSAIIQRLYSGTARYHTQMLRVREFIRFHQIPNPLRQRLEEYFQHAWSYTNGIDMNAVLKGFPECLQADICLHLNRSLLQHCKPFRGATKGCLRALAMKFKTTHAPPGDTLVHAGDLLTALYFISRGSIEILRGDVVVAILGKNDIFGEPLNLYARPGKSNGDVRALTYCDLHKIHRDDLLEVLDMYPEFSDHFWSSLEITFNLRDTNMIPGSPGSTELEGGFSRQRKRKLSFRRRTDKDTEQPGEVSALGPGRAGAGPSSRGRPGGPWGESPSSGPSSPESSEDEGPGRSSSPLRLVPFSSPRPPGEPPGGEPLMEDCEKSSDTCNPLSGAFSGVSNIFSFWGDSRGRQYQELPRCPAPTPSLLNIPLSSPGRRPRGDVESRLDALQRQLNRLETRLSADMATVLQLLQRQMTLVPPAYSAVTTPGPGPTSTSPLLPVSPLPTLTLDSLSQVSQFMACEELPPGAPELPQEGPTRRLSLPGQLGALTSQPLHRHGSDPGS

Structure (SMILES) | hERG current change (%, negative = inhibition) at 10uM [%]
O=C(C[n+]1ccccc1)N/N=C/c1ccc(C(=O)O)cc1.[Cl-] | 0.121
COc1cc(C(=O)N2CCN(C(=O)c3ccccc3)CC2)cc(OC)c1OC | 8.49
CCCCNC(=O)CSc1nc2cc3c(cc2c(=O)n1CCCN(CC)CC)OCO3 | -62.6
CCOC(=O)c1ccc(N2CN(CCc3ccccc3)CNC2=S)cc1 | 6.21
CCn1cc(C(=O)Nc2ccc(F)c(F)c2)cn1 | 7.43
C[n+]1ccccc1/C=C1\Sc2ccccc2N1CCO.[I-] | -2.79
Nc1nnc(SCC(=O)Nc2ccc(F)c(Cl)c2)n1-c1ccccc1 | -70.7
Cc1ccc(/C=C/C(=O)NCC2COc3ccccc3O2)o1 (stereo not shown) | -18.2
COc1ccc(/C=N/n2cnc3c(sc(=S)n3-c3ccccc3)c2=O)cc1 | 13.4
CCN1CCN(C2=C(NS(=O)(=O)c3ccc(NC(C)=O)cc3)C(=O)c3ccccc3C2=O)CC1 | 7.39
CCN(CC)c1ccc(/C=N/NC(=O)Cc2cccs2)cc1 | -16.6
COc1ccc(Cn2nnnc2C(c2cc3cc(C)ccc3[nH]c2=O)N2CCOCC2)cc1 (stereo not shown) | -50.2
Cc1cc(C(=O)Nc2c(C)nn(Cc3ccccc3)c2C)on1 | 1.26
COc1ccc(CN2CCNC(=O)C2CC(=O)NC2CCCCCCC2)cc1C (stereo not shown) | 15.8
CCn1nc(C)cc1C(=O)N1CCCC(N2CCN(c3cccc(Cl)c3)CC2)C1 (stereo not shown) | -35
COc1ccc(C(CNC(=O)c2cccc(NS(=O)(=O)c3ccc(C)c(F)c3)c2)N2CCCC2)cc1 (stereo not shown) | -64
CCCCC(=O)Nc1cccc(NC(=S)NC(=O)C(C)C)c1 | 3.44
CCOC(=O)C1CCN(C2=NC(=O)/C(=C/c3ccc(O)cc3)S2)CC1 | -67.1
O=C(COC(=O)CNC(=O)c1cccs1)Nc1ccc(C(F)(F)F)cc1[N+](=O)[O-] | -44
CN(Cc1cn(-c2ccccc2)nc1-c1ccc2c(c1)OCO2)Cc1nccn1C | -16.1
COc1ccccc1C(CNC(=O)c1cccc(NS(=O)(=O)c2ccc(C)c(F)c2)c1)N(C)C (stereo not shown) | -42.5
CN1CCN(CCC(=O)N/N=C/c2cc([N+](=O)[O-])ccc2O)CC1 | 1.18

Structure (SMILES) | hERG current change (%, negative = inhibition) at 10uM [%]
COc1ccc(CCN(Cc2cc3ccc(C)cc3n3nnnc23)C(C)=O)cc1OC | -32.7
O=C(CNC(=O)c1cccs1)OCC(=O)c1ccccc1 | 8.55
O=C(CN1CCCC1)N1CCCc2ccccc21.O=C(O)C(=O)O | 13.8
Cc1[nH]n(-c2ccc([N+](=O)[O-])cc2)c(=O)c1C=NCCN1CCN(C(=O)c2ccccc2F)CC1 | -71.2
CC(=O)Nc1ccc(S(=O)(=O)N2CCN(Cc3ccncc3)CC2)cc1 | -8.67
O=C(Nc1ccccc1C(=O)O)c1cc(S(=O)(=O)N2CCCCC2)cs1 | 10.1
CCCCn1nc(C(=O)Nc2ccccc2N2CCCC2)c2ccccc2c1=O | -9.4
CCn1ncc(CN2CCCC(C(=O)c3cccc(OC(C)C)c3)C2)c1C (stereo not shown) | -19.8
O=C(NCc1ccccc1)c1cccc(S(=O)(=O)N2CCOCC2)c1 | 0.662
O=C(CSc1nnc(-c2cccnc2)n1-c1ccccc1)Nc1ccccc1 | -76.3
CCOCCOc1nc2c(c(=O)n(C)c(=O)n2C)n1CCc1ccccc1 | 0.435
NS(=O)(=O)c1ccc(CCNC(=O)c2cccc([N+](=O)[O-])c2)cc1 | 11.2
COc1ccc(Br)cc1CNC(C)c1ccccc1 (stereo not shown) | -19.8
COc1ccc(C2=CC(=O)N(Nc3ccccc3)C2=O)cc1 | 24.6
CCC1=C(OC(=O)N(CC)CC)N2C(=O)OC(=NCc3ccccc3)[C@]2(C)[C@H]2C1=CC[C@H]1C(=O)NC(=O)[C@H]12 | -6.14
CCNC(=O)CSc1nc(-c2ccc(F)cc2)cs1 | 21.2
COc1ccc(-c2ccc3nnc(SCC(=O)NCC4CCCO4)n3n2)cc1 (stereo not shown) | -9.98
O=C(CF)NC(Nc1cccc2cccnc12)C(Cl)(Cl)Cl (stereo not shown) | -5.95
CC(C)CN1CCN(Cc2cccc3nccnc23)CC1CCO (stereo not shown) | -8.4
CCOC(=O)c1sc(NC(=O)CSc2ncn(-c3ccccc3)n2)nc1C | 7.23
CCC1Oc2ccc(C)cc2N(CC(=O)NCCC2=CCCCC2)C1=O (stereo not shown) | -16
